PubChem BioAssay (NCATS)
A number with no mark means an inactive call. No rule for the calls is given here.

system: HIV-1 nucleocapsid protein NCp7 (binding to TG oligonucleotide); test: HIV Nucleocapsid (AID 346); settings: HIV-1 NC / fluorescein-TGTGTGTG probe, fluorescence polarization;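 also: potency is for inhibitors that block NC binding and lower polarization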
Method in brief: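 Reagents dispensed (10 nM TG4xF, 100 nM HIV-1 NC), plates spun, compounds pin-transferred, then incubated 1 hr at room temperature before FP imaging. Buffer: Hepes pH 7.5, 250mM NaCl, 1uM ZnCl2, 100 uM TCEP, 5 mM 2-mercaptoethanol.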
Potency is read from the fitted curve at half-maximal effect.

SMILES | Potency [µM]
Cn1c(=O)c(-c2ccc(Cl)cc2)nc2cnc(N3CCOCC3)nc21 | > 20
Cc1noc(C)c1-c1cc(NC2CC2)ncn1 | > 20
CC(C)NC(=O)N1CCC2(CC1)CCN(C(=O)c1csnn1)CC2 | > 20
O=C(c1cc(C(F)(F)F)cc(C(F)(F)F)c1)N1CCC[C@@]2(CCN(Cc3ccncc3)C2)C1 | > 20
O=C(c1ccco1)N1CCC2(CC1)CCN(c1ccc(-c3ccccc3)cc1)CC2 | > 20
CN1CCCC2(CCN(C(=O)c3cnccn3)CC2)C1 | > 20
Cc1cnc(CNc2ncnc3ccc(-c4ccccc4Cl)cc23)cn1 | > 20
CS(=O)(=O)Nc1cccc(-c2cncnc2-n2ccnc2)c1 | > 20
O=S(=O)(c1ccccc1)N1CCC2(CCN(c3ncccn3)CC2)CC1 | > 20
Cc1nc2cnc(OCc3ccccc3)nc2n(CCc2ccccc2)c1=O | > 20
COc1cccc(-c2nccc(NCCc3c[nH]c4ccc(OC)cc34)n2)c1 | > 20
CC(C)CN1CC2(CCN(C(=O)c3csnn3)CC2)C1 | > 20
COc1ccccc1CN1CC2(CCN(S(C)(=O)=O)CC2)C1 | > 20
COc1ccc2[nH]cc(CCNc3nc(-c4ccc(C(=O)N(C)C)cc4)nc4ccccc34)c2c1 | > 20
Cn1cc(-c2nc3cnc(Oc4ccccc4)nc3n(C3CC3)c2=O)c2ccccc21 | > 20
Cc1ccccc1-c1nc(N2CCNCC2)c2ccccc2n1 | > 20
COc1ccc(-n2c(=O)c(CCc3ccccc3)nc3cncnc32)cc1 | > 20
O=S(=O)(c1ccccc1)N1CCC2(CC1)CN(c1ccccc1)C2 | > 20
COC(=O)N1CCC2(CCCN(Cc3cc(C(F)(F)F)cc(C(F)(F)F)c3)C2)CC1 | > 20
CS(=O)(=O)Nc1cccc(-c2nccc(Nc3ccc(F)cc3)n2)c1 | > 20

SMILES | Potency [µM]
COc1ccc(CNc2cc(-c3ccccc3OC)ncn2)c(OC)c1 | > 20
O=C(c1cccc(F)c1)N1CCC2(CC1)CCN(c1ncccn1)CC2 | > 20
Cc1ccccc1-c1nc(N(C)Cc2ccco2)c2ccccc2n1 | > 20
CC(=O)NCCNc1cc(-c2ccccc2C(F)(F)F)ncn1 | > 20
Cn1c(=O)c(-c2cc(F)cc(F)c2)nc2cnc(N3CCOCC3)nc21 | > 20
COCC(=O)N1CCC2(CCN(Cc3nccs3)CC2)CC1 | > 20
CN(C)C(=O)c1ccc(-c2cncnc2Nc2ccc(F)cc2)cc1 | > 20
O=C(c1ccncc1)N1CCC2(CC1)CCN(c1ccncc1)CC2 | > 20
COc1ccc(NC(=O)N2CC[C@@]3(CCCN(C(=O)c4ccco4)C3)C2)cc1 | > 20
CN(C)C(=O)c1ccc(-c2ccc3ncnc(N(C)Cc4ccco4)c3c2)cc1 | > 20
Cc1cccc(CNc2cc(-c3cccc(NS(C)(=O)=O)c3)ncn2)c1 | > 20
COc1ccc(NC(=O)N2CCCC3(CCN(C(=O)c4c(C)noc4C)CC3)C2)cc1 | > 20
Cc1cccc(CNc2nc(-c3c(C)noc3C)nc3ccccc23)c1 | > 20
Cc1nc2cnc(Nc3ccccc3)nc2n(C[C@H]2CCCO2)c1=O | > 20
N#Cc1ccc(CN2CCC3(CC2)CCN(C(=O)c2cccc(F)c2)CC3)cc1 | > 20
COc1ccc(NC(=O)N2CC3(CCN(C(=O)c4ccncc4)CC3)C2)cc1 | > 20
COc1ncc2nc(-c3cn(C)c4ccccc34)c(=O)n(CCC#N)c2n1 | > 20
Cc1cnc(CNc2ncncc2-c2ccccc2Cl)cn1 | > 20
c1ccc2c(Nc3ccncc3)nc(-c3ccoc3)nc2c1 | > 20
CN(C)c1nc(-c2ccccc2C(F)(F)F)nc2ccccc12 | > 20
